Experimental findings from PubChem BioAssay (NCI) are described below.

Molecules are shown by their SMILES. About 83,000 compounds went through this panel and 20% of them were active in at least one assay; those are over-represented in the sample as a whole.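 Treatment: one concentration, 48 hours, 96-well format. Scoring: percent growth, with anything below 10 considered active.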 Unmarked numbers belong to inactive results. Active and inactive are the calls of the source.

What all share (assay): NCI-60 one-dose screen, 48 h (100 = growth as untreated, 0 = no growth, -100 = all killed)
One assay concerns SK-MEL-2 melanoma. The settings on record: 10 µM.
The test system of a further assay is SN12C renal. The settings on record: 10 µM.
A further assay deals with UO-31 renal. The settings on record: 10 µM.
The subject of another assay is ACHN renal. The settings on record: 10 µM.
The next assay relates to CAKI-1 renal. To be noted: 10 µM.
The subject of another assay is A498 renal. To be noted: 10 µM.
A further assay relates to MOLT-4 leukemia. The settings on record: 10 µM.
The next assay concerns RPMI-8226 leukemia. To be noted: 10 µM.
Another assay deals with OVCAR-8 ovarian. The settings on record: 10 µM.
In another assay the test system is OVCAR-5 ovarian. The settings on record: 10 µM.
For a further assay, the system named is SK-OV-3 ovarian. The settings on record: 10 µM.
The test system of the next assay is IGROV1 ovarian. To be noted: 10 µM.
In the next assay the test system is OVCAR-3 ovarian. To be noted: 10 µM.
The test system of another assay is HS 578T breast. The settings on record: 10 µM.
The test system of a further assay is NCI/ADR-RES ovarian. To be noted: 10 µM.
For the next assay, the system named is EKVX NSCLC. The settings on record: 10 µM.
A further assay concerns TK-10 renal. The settings on record: 10 µM unless noted.
The subject of the next assay is CCRF-CEM leukemia. To be noted: 10 µM.
In another assay the test system is SR leukemia. The settings on record: 10 µM.
For a further assay, the system named is OVCAR-4 ovarian. The settings on record: 10 µM.

On to `OC1OC(COC(c2ccccc2)(c2ccccc2)c2ccccc2)C(O)C(O)C1O` (stereo unspecified), for which the growth is 91.5% in the assay on SK-MEL-2 melanoma; 74% in the assay on SN12C renal; 76.7% in the assay on UO-31 renal; 96.9% with ACHN renal; 96.5% in the assay on CAKI-1 renal; 93.7% with A498 renal. The growth in the assay with MOLT-4 leukemia was 87.6%; in the assay on RPMI-8226 leukemia, 95.9%; in the assay on OVCAR-8 ovarian, 93.7%; with OVCAR-5 ovarian it was 95.9%; in the assay with SK-OV-3 ovarian, 99.9%; in the assay on IGROV1 ovarian, 95.3%. Besides, the growth in the assay with OVCAR-3 ovarian is 104%; with HS 578T breast, 105%; in the assay on NCI/ADR-RES ovarian, 104%.

With `O=C(CN1CCNCC1)N1CCOCC1`, the growth with EKVX NSCLC was 107%; in the assay with SN12C renal it was 104%; with UO-31 renal, 84.6%; in the assay on TK-10 renal it was 110%; in the assay on ACHN renal it was 110%; in the assay on CAKI-1 renal it was 101%. The growth in the assay on A498 renal was 116%; in the assay with CCRF-CEM leukemia, 100%; in the assay with MOLT-4 leukemia it was 81.6%; in the assay with SR leukemia it was 82.6%; in the assay with RPMI-8226 leukemia, 99.3%; in the assay on OVCAR-8 ovarian it was 91.9%. For the same molecule, the growth in the assay on OVCAR-5 ovarian was 109%; in the assay on OVCAR-4 ovarian, 110%; in the assay with SK-OV-3 ovarian, 110%; in the assay on IGROV1 ovarian it was 115%; in the assay with OVCAR-3 ovarian it was 122%; with HS 578T breast, 102%. For the same molecule, the growth with NCI/ADR-RES ovarian was 107%.

For `CN(C)/N=C/c1ccccc1O`, the growth in the assay on SK-MEL-2 melanoma was 90.3%; with SN12C renal it was 97.7%; with UO-31 renal, 92.3%; in the assay on ACHN renal it was 97.6%; with CAKI-1 renal, 96.1%; in the assay on A498 renal, 94.5%. In addition, the growth in the assay with CCRF-CEM leukemia was 100%; in the assay on MOLT-4 leukemia, 95.9%; in the assay on SR leukemia it was 97.9%; with RPMI-8226 leukemia, 113%; with OVCAR-8 ovarian it was 91.3%; with OVCAR-5 ovarian, 89.9%. Moreover, the growth is 100% in the assay with OVCAR-4 ovarian; 105% in the assay with SK-OV-3 ovarian; 102% in the assay on IGROV1 ovarian; 110% with OVCAR-3 ovarian; 99.7% with HS 578T breast; 115% with NCI/ADR-RES ovarian.

Take `O=C(O)c1cccc([N+](=O)[O-])c1O`: the growth with SK-MEL-2 melanoma was 118%; with SN12C renal it was 102%; in the assay on UO-31 renal, 86.1%; with ACHN renal, 104%; in the assay on CAKI-1 renal, 99%; with A498 renal it was 109%. Besides, the growth in the assay on CCRF-CEM leukemia was 100%; in the assay with MOLT-4 leukemia, 99.5%; with SR leukemia, 94.4%; in the assay with RPMI-8226 leukemia, 107%; with OVCAR-8 ovarian it was 113%; in the assay with OVCAR-5 ovarian, 112%. Further, the growth in the assay on OVCAR-4 ovarian is 111%; in the assay with SK-OV-3 ovarian it was 98.4%; with IGROV1 ovarian it was 94.4%; with OVCAR-3 ovarian, 116%; with HS 578T breast, 112%; in the assay with NCI/ADR-RES ovarian, 102%.

Turning to `O=c1c2ccccc2c(Br)c(Br)c2ccccc12`, the growth is 105% in the assay with EKVX NSCLC; 96.8% in the assay on SN12C renal; -35.2% (active) in the assay on UO-31 renal; 23.6% with TK-10 renal; 53.7% in the assay on ACHN renal; 56.5% in the assay with CAKI-1 renal. The growth was 113% in the assay with A498 renal; 30.7% in the assay with CCRF-CEM leukemia; 53.6% with MOLT-4 leukemia; 64.4% in the assay on SR leukemia; 88.5% with RPMI-8226 leukemia; 96.6% with OVCAR-8 ovarian. The growth in the assay with OVCAR-5 ovarian was 113%; with OVCAR-4 ovarian, 82.1%; in the assay with SK-OV-3 ovarian, 109%; with IGROV1 ovarian, 91.4%; in the assay on OVCAR-3 ovarian it was 108%; in the assay on HS 578T breast, 107%. Further, the growth in the assay with NCI/ADR-RES ovarian was 60.5%.

As to `CC1(C(N)=O)CCC(C(=O)O)C1(C)C` (stereo unspecified), the growth was 104% with SK-MEL-2 melanoma; 89.1% in the assay on SN12C renal; 97.7% in the assay on TK-10 renal; 102% in the assay on ACHN renal; 99% with CAKI-1 renal; 106% with A498 renal. Besides, the growth was 104% in the assay with CCRF-CEM leukemia; 123% in the assay on MOLT-4 leukemia; 111% with SR leukemia; 100% with RPMI-8226 leukemia; 105% in the assay on OVCAR-8 ovarian; 98.2% in the assay on OVCAR-5 ovarian. The growth in the assay on OVCAR-4 ovarian is 102%; in the assay with SK-OV-3 ovarian, 94.4%; in the assay on OVCAR-3 ovarian it was 119%; in the assay on HS 578T breast, 105%; with NCI/ADR-RES ovarian, 110%.

For the molecule `CCN1C(=O)/C(=C/C=C/N(C)c2ccccc2)SC1=S`, the growth in the assay with SK-MEL-2 melanoma is 82.5%; in the assay on SN12C renal, 94.4%; in the assay with UO-31 renal it was 94.2%; in the assay on TK-10 renal, 85.6%; in the assay with CAKI-1 renal, 91.6%; in the assay on A498 renal it was 92.8%. Also, the growth with CCRF-CEM leukemia was 92%; with MOLT-4 leukemia it was 89%; in the assay on SR leukemia it was 73.4%; in the assay on RPMI-8226 leukemia, 86.8%; in the assay with OVCAR-8 ovarian, 69.2%; in the assay on OVCAR-5 ovarian, 102%. Besides, the growth is 41.3% in the assay on SK-OV-3 ovarian, 81.4% with OVCAR-3 ovarian, 58.6% with HS 578T breast and 81.5% with NCI/ADR-RES ovarian.

Consider `Cc1ccc(CCCC(=O)O)c(C)c1`, for which the growth is 91.1% with SK-MEL-2 melanoma; 97.9% with SN12C renal; 90.9% with UO-31 renal; 95% in the assay with TK-10 renal; 99.7% in the assay with CAKI-1 renal; 101% with A498 renal. Also, the growth was 98.7% with MOLT-4 leukemia; 96.7% in the assay with SR leukemia; 97.4% with OVCAR-8 ovarian; 94.5% in the assay with OVCAR-5 ovarian; 97.6% in the assay on OVCAR-4 ovarian; 97.7% in the assay with SK-OV-3 ovarian. In addition, the growth in the assay on IGROV1 ovarian was 108%; in the assay on OVCAR-3 ovarian, 108%; with HS 578T breast, 108%; with NCI/ADR-RES ovarian, 107%.

On to `CC1NC(=O)NC1CCCCCC(=O)O` (stereo unspecified), for which the growth with SK-MEL-2 melanoma is 103%; with SN12C renal it was 105%; in the assay with TK-10 renal, 100%; in the assay on ACHN renal it was 101%; with A498 renal, 87.8%; in the assay with CCRF-CEM leukemia, 2.23% (active). The growth in the assay on MOLT-4 leukemia is 118%; in the assay on SR leukemia it was 118%; with RPMI-8226 leukemia, 84%; in the assay on OVCAR-8 ovarian, 94.8%; in the assay with OVCAR-5 ovarian, 97.6%; with OVCAR-4 ovarian, 112%. The growth is 109% in the assay with SK-OV-3 ovarian; 125% in the assay with IGROV1 ovarian; 108% with OVCAR-3 ovarian; 106% in the assay on HS 578T breast; 113% in the assay with NCI/ADR-RES ovarian.

For `O=[N+]([O-])c1cccc2nsnc12`, the growth in the assay with SK-MEL-2 melanoma is 106%; in the assay with SN12C renal it was 104%; in the assay with ACHN renal, 105%; with CAKI-1 renal, 114%; with A498 renal, 102%; in the assay on CCRF-CEM leukemia, 95.9%. Also, the growth in the assay on MOLT-4 leukemia is 101%; with SR leukemia, 99.8%; with RPMI-8226 leukemia it was 104%; with OVCAR-8 ovarian, 93.4%; in the assay with OVCAR-5 ovarian, 122%; with OVCAR-4 ovarian, 114%. The growth in the assay with SK-OV-3 ovarian was 94.1%; in the assay on OVCAR-3 ovarian, 107%; with HS 578T breast, 101%; in the assay on NCI/ADR-RES ovarian, 110%.
